Results from PubChem BioAssay (Tox21).
Inconclusive results are not listed. Calls of active or inactive are those of the source. Unless noted, the call rests on the fitted dose curve; in most records, active means well fitted curve in the direction sought with a large enough effect in the repeat runs; inconclusive means weak or mixed curves; inactive means no such curve, though single readings can be large; an effect the other way counts as inactive or inconclusive.

Columns and labels:
[1] = A CellTox Green Cytotoxicity Assay to monitor cytotoxicity in HEK293 cells - 32 hour (AID 1224881); further: nearly all actives have a fitted effect of over 40% in size; further: potency means the concentration at half of the fitted maximal effect
Method in brief: (§1)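 Real-time, in one plate: 600 HEK293 cells/well with dead-cell DNA dye, pinned compound after 5 h, 37 C incubation over 40 h; viable cells give no appreciable fluorescence.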

[2] = A CellTox Green Cytotoxicity Assay to monitor cytotoxicity in HepG2 cells - 32 hour (AID 1224883); further: nearly all actives have a fitted effect of over 50% in size; further: potency means the concentration at half of the fitted maximal effect
Method in brief: (§2)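 Cytotoxicity was tracked as dead-cell DNA fluorescence in HepG2 cells treated with test compounds at 37 C; each time-point value comes from one kinetic series spanning 0, 8, 16, 24, 32 and 40 h.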

[3] = A CellTox Green Cytotoxicity Assay to monitor cytotoxicity in HEK293 cells - 8 hour (AID 1224884); further: nearly all actives have a fitted effect of over 35% in size; further: potency means the concentration at half of the fitted maximal effect
Method in brief: as §1

[4] = qHTS RealTime-Glo MT Cell Viability Assay in HepG2 cells - 16 hour (AID 1224885); further: nearly all actives have a fitted effect of over 50% in size; further: potency means the concentration at half of the fitted maximal effect
Method in brief: (§3)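 HepG2 cells were seeded at 600 cells/well together with NanoLuc luciferase and a cell-permeant prosubstrate, preincubated 5 h at 37 C/5% CO2, then pin-dosed with compounds in DMSO. Nonlytic luminescence from viable cells was read at each time point.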

[5] = qHTS RealTime-Glo MT Cell Viability Assay in HEK293 cells - 24 hour (AID 1224886); further: nearly all actives have a fitted effect of over 50% in size; further: potency means the concentration at half of the fitted maximal effect; on activity change, negative = cytotoxicity: top concentration of the series differs between compounds
Method in brief: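 HEK293 cells were seeded at 600 cells/well together with NanoLuc luciferase and cell-permeant prosubstrate, preincubated 5 h at 37 C/5% CO2, then given compound in DMSO by pintool. Luminescence from viable-cell prosubstrate reduction was read repeatedly over 40 h.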

[6] = qHTS RealTime-Glo MT Cell Viability Assay in HEK293 cells - 8 hour (AID 1224887); further: nearly all actives have a fitted effect of over 50% in size; further: potency means the concentration at half of the fitted maximal effect; on activity change, negative = cytotoxicity: top concentration of the series differs between compounds
Method in brief: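 Kinetic, non-lysing viability readout. Seed HEK293 (600/well) with reagent, incubate 5 h at 37 C/5% CO2, pin 23 nL compound in DMSO, incubate at 37 C, read luminescence at 0, 8, 16, 24, 32, 40 h.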

[7] = A CellTox Green Cytotoxicity Assay to monitor cytotoxicity in HEK293 cells - 16 hour (AID 1224888); further: nearly all actives have a fitted effect of over 35% in size; further: potency means the concentration at half of the fitted maximal effect
Method in brief: as §1

[8] = qHTS RealTime-Glo MT Cell Viability Assay in HepG2 cells - 0 hour (AID 1224889); further: nearly all actives have a fitted effect of over 50% in size
Method in brief: as §3

[9] = A CellTox Green Cytotoxicity Assay to monitor cytotoxicity in HepG2 cells - 8 hour (AID 1224890); further: nearly all actives have a fitted effect of over 45% in size; further: potency means the concentration at half of the fitted maximal effect
Method in brief: as §2

[10] = qHTS assay to identify small molecule antagonists of the estrogen receptor alpha (ER-alpha) signaling pathway using the BG1 cell line in the presence of 0.1 nM 17-beta-estradiol - cell viability counter screen (AID 1259241); further: nearly all actives have a fitted effect of over 40% in size; further: potency means the concentration at half of the fitted maximal effect
Method in brief: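 CellTiter-Fluor read (30 min, 37C) on ER-alpha/ERE-luc VM7Luc4E2 cells; 22 hr compound treatment; agonist 0.1 nM E2 final; same-well multiplex.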

[11] = qHTS assay to identify small molecule antagonists of the androgen receptor (AR) signaling pathway using the MDA cell line in the presence of 0.5 nM R1881 - cell viability counter screen (AID 1259242); further: nearly all actives have a fitted effect of over 45% in size; further: potency means the concentration at half of the fitted maximal effect
Method in brief: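 Cells seeded at 3,000/well and allowed 5 hr at 37C, 0% CO2 before compound transfer and R1881 (0.5 nM final) addition; 16 hr later, live-cell protease fluorescence indicated cytotoxicity.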

[12] = qHTS assay to identify small molecule phospholipidosis (PLD) inducers (AID 1259344; active means well fitted curve in the direction sought with a large enough effect; an effect the other way counts as inactive or inconclusive)
Method in brief: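 Image-based: LipidTOX Red pit count/intensity per well and per cell; HepG2, 24 h compound at 37 C, PFA fixation, Hoechst counterstain.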

[13] = qHTS assay to identify small molecule HDAC inhibitors (AID 1259364); further: potency means the concentration at half of the fitted maximal effect;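 further: wild-type HCT-116 cells with endogenous class I/II HDAC activity; nearly all actives have a fitted effect of over 45% in size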; on activity change, negative = inhibition: top concentration of the series differs between compounds
Method in brief: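 HCT-116 wt cells, 1,500/well, overnight attach. Compounds (DMSO) 2 h, 37 °C. HDAC-Glo I/II, 30 min RT. Luminescence.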

[14] = qHTS assay to identify small molecule HDAC inhibitors - cell viability counter screen (AID 1259365); further: nearly all actives have a fitted effect of over 50% in size; further: potency means the concentration at half of the fitted maximal effect; on activity change, negative = cytotoxicity: series mostly up to about 92 µM
Method in brief: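 To flag cytotoxic hits, 1,500 wild-type HCT-116 cells per well, plated the day before, receive test compounds for 2hr at 37 C before CellTiter-Glo reagent and a luminescence read.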

[15] = qHTS assay to identify small molecule agonists of the sonic hedgehog signaling (Shh) pathway - cell viability counter screen (AID 1259366); further: nearly all actives have a fitted effect of over 50% in size; further: potency means the concentration at half of the fitted maximal effect
Method in brief: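 Fluorescence from CellTiter-Fluor reports live cells in this counter screen. NIH/3T3-derived Gli1-Luc reporter cells receive test compounds for 24hr at 37C; reagent goes in at 23hr.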

[16] = qHTS assay to identify small molecule agonists of the sonic hedgehog signaling (Shh) pathway (AID 1259368; calls by dose curve;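 further: NIH/3T3-derived 3T3Gli1-Luc cells carrying a stable Gli1-driven firefly luciferase reporter; series mostly up to about 92 µM; nearly all actives have a fitted effect of over 15% in size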)
Method in brief: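 Following a 24 hr incubation with DMSO-dissolved compounds at 37 C, 5% CO2, Gli1-Luc NIH/3T3-derived cells received luciferase reagent for 30 min at room temperature prior to luminescence measurement.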

[17] = qHTS assay to identify small molecule antagonists of the sonic hedgehog signaling (Shh) pathway - cell viability counter screen (AID 1259367); further: nearly all actives have a fitted effect of over 55% in size; further: potency means the concentration at half of the fitted maximal effect
Method in brief: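 Tox21 library chemicals were tested on a Gli1-Luc NIH/3T3 clone (2,000 cells/well) stimulated by conditioned medium; viability was quantified as fluorescence from CellTiter-Fluor reagent added at 23 hr.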

[18] = A CellTox Green Cytotoxicity Assay to monitor cytotoxicity in HepG2 cells - 0 hour (AID 1224882); further: nearly all actives have a fitted effect of over 35% in size; further: potency means the concentration at half of the fitted maximal effect
Method in brief: as §2

[19] = target: Estrogen receptor (Homo sapiens) (UniProt P03372); assay: qHTS assay to identify small molecule antagonists of the estrogen receptor alpha (ER-alpha) signaling pathway using the BG1 cell line in the presence of 0.1 nM 17-beta-estradiol (AID 1259244); further: nearly all actives have a fitted effect of over 50% in size; further: potency means the concentration at half of the fitted maximal effect
Method in brief: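 Luciferase signal from VM7Luc4E2 ERE-reporter cells, co-dosed with test compound and 0.1 nM final 17beta-estradiol for 22 h, read with ONE-Glo.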
On the % scale 0 is the no-effect control and ±100 the full control effect.

Sequence of Estrogen receptor (Homo sapiens) (P03372 whole entry, looked up): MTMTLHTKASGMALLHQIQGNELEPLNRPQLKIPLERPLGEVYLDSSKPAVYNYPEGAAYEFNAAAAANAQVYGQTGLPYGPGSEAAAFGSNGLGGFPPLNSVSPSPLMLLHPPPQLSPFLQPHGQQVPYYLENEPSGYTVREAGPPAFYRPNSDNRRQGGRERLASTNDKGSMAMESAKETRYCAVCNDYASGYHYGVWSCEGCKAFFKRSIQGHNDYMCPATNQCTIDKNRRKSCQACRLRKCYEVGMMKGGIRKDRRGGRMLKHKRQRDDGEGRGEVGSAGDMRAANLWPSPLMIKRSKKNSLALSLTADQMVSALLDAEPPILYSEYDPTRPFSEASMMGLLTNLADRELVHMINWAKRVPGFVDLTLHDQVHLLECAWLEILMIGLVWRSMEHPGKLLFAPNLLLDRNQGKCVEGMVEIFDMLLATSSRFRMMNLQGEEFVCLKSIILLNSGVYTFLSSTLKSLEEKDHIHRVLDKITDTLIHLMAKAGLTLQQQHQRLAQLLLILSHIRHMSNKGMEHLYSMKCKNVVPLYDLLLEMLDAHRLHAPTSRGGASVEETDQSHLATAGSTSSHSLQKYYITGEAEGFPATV

Cc1cc(C(C#N)c2ccc(Cl)cc2)c(Cl)cc1NC(=O)c1cc(I)cc(I)c1O (centres undefined)
inactive: Potency [1] | Potency [2] | Potency [3] | Potency [4] | Potency [5] | Potency [6] | Potency [7] | Potency [8] | Potency [9] | Potency [10] | Potency [11] | Potency [12] | Potency [13] | Potency [14] | Potency [15] | Potency [16]

COc1ccc2cc1Oc1ccc(cc1)C[C@H]1c3c(cc4c(c3Oc3cc5c(cc3OC)CCN(C)[C@@H]5C2)OCO4)CCN1C
active: Potency [2] 23.9 µM | Potency [11] 21.1 µM | Potency [15] 11.9 µM | Potency [17] 15 µM
inactive: Potency [3] | Potency [8] | Potency [9] | Potency [13] | Potency [14] | Potency [16]

CCOC(=O)c1ccc(C2CCC(NC[C@H](O)COc3ccc(O)c(NS(C)(=O)=O)c3)CC2)cc1 (some centres undefined)
inactive: Potency [18] | Potency [3] | Potency [7] | Potency [9] | Potency [10] | Potency [11] | Potency [13] | Potency [14] | Potency [16]
active: Potency [2] 45.2 µM | Potency [5] 20.2 µM | Potency [6] 20.2 µM | Potency [17] 50.2 µM

COc1cc(S(=O)(=O)O)c(C)cc1N=Nc1c(O)ccc2cc(S(=O)(=O)O)ccc12
active: Potency [10] 21.7 µM | Potency [11] 24.3 µM | Potency [15] 27.3 µM | Potency [17] 24.3 µM
inactive: Potency [1] | Potency [2] | Potency [3] | Potency [5] | Potency [6] | Potency [7] | Potency [9] | Potency [13] | Potency [16]

Cc1ccc(O)c(N)c1
active: Potency [15] 43.3 µM | Potency [17] 27.3 µM
inactive: Potency [1] | Potency [3] | Potency [4] | Potency [7] | Potency [8] | Potency [9] | Potency [10] | Potency [11] | Potency [14] | Potency [16]

O=C(c1ccc(O)c(O)c1)c1ccc(O)cc1O
active: Potency [19] 61 µM | Potency [13] 24.3 µM
inactive: Potency [18] | Potency [3] | Potency [4] | Potency [6] | Potency [8] | Potency [9] | Potency [10] | Potency [11] | Potency [16]

O=C(O)CCN(C1(C(=O)NO)CCCC1)S(=O)(=O)c1ccc(Oc2ccc(F)cc2)cc1
inactive: Potency [18] | Potency [2] | Potency [3] | Potency [4] | Potency [5] | Potency [6] | Potency [7] | Potency [8] | Potency [9] | Potency [10] | Potency [11] | Potency [13] | Potency [14] | Potency [17] | Potency [16]

CC[C@H](C)COC(=O)/C=C/c1ccc(N=Cc2ccc(OC)cc2)cc1
active: Potency [5] 21.8 µM
inactive: Potency [18] | Potency [3] | Potency [4] | Potency [7] | Potency [8] | Potency [9] | Potency [10] | Potency [11] | Potency [14] | Potency [15] | Potency [17] | Potency [16]

O=C(O)c1cc(O)c2ccccc2c1O
inactive: Potency [3] | Potency [7] | Potency [9] | Potency [16]
active: Potency [1] 21.9 µM | Potency [4] 19.5 µM | Potency [5] 43.6 µM | Potency [6] 17.4 µM | Potency [10] 34.4 µM | Potency [11] 54.5 µM | Potency [19] 27.3 µM | Potency [14] 21.7 µM | Potency [17] 13.7 µM

OCCN1CCN(CCCN2c3ccccc3Sc3ccc(C(F)(F)F)cc32)CC1
active: Potency [2] 26.8 µM | Potency [5] 23.9 µM | Potency [7] 26.8 µM
inactive: Potency [18] | Potency [3] | Potency [8] | Potency [10] | Potency [19] | Potency [13] | Potency [14] | Potency [17] | Potency [16]

COc1ccc(NC(=O)CC(C)=O)cc1
inactive: Potency [18] | Potency [2] | Potency [3] | Potency [4] | Potency [5] | Potency [6] | Potency [8] | Potency [9] | Potency [10] | Potency [11] | Potency [14] | Potency [17] | Potency [16]

O=C(O)CN(CCN(CC(=O)O)CC(=O)O)CC(=O)O
inactive: activity change, negative = cytotoxic [4] -5.14% [at 2.72 µM] | activity change, negative = cytotoxicity [5] 5.68% [at 2.72 µM] | activity change, negative = cytotoxicity [6] -1.21% [at 2.72 µM] | activity change, negative = cytotoxicity [8] -5.49% [at 2.72 µM] | activity change, negative = cytotoxicity [10] -6% [at 3.27 µM] | viability change, negative = cytotoxic [11] 4.5% [at 3.26 µM] | Potency [12] | activity change, negative = inhibition [13] 2.84% [at 3.27 µM] | activity change, negative = cytotoxicity [14] 0.173% [at 3.27 µM] | viability change, negative = cytotoxic [15] 3.2% [at 3.27 µM] | viability change, negative = cytotoxic [17] -2.72% [at 3.27 µM] | activity change [16] 0.474% [at 3.27 µM, hits give high values]
active: Potency [18] 1.74 µM | Potency [2] 1.74 µM | Potency [3] 1.96 µM | Potency [7] 1.96 µM | Potency [9] 1.74 µM

COc1cccc(OC)c1C(=O)O
inactive: Potency [2] | Potency [3] | Potency [4] | Potency [5] | Potency [6] | Potency [8] | Potency [9] | Potency [10] | Potency [11] | Potency [13] | Potency [14] | Potency [15] | Potency [17] | Potency [16]

CN1CCC[C@@H]1CCO[C@](C)(c1ccccc1)c1ccc(Cl)cc1
inactive: Potency [3] | Potency [6] | Potency [13] | Potency [14] | Potency [16]
active: Potency [1] 26.8 µM | Potency [2] 21.3 µM | Potency [5] 10.7 µM | Potency [7] 23.9 µM | Potency [11] 26.6 µM | Potency [15] 23.7 µM

Cc1cc(-c2ccc(N=Nc3cc(S(=O)(=O)O)c4ccccc4c3N)c(C)c2)ccc1N=Nc1cc(S(=O)(=O)O)c2ccccc2c1N
inactive: Potency [18] | Potency [2] | Potency [3] | Potency [4] | Potency [6] | Potency [7] | Potency [8] | Potency [9] | Potency [10] | Potency [13] | Potency [14] | Potency [15] | Potency [16]
active: Potency [19] 7.74 µM

CCCCCC(C)OC(=O)COc1ccc(Cl)c2cccnc12 (centres undefined)
inactive: Potency [18] | Potency [3] | Potency [7] | Potency [8] | Potency [9] | Potency [10] | Potency [11] | Potency [13] | Potency [14] | Potency [15] | Potency [17] | Potency [16]
